Here are results for 107 compounds from ChEMBL document CHEMBL4513216, “Probing the Open Global Health Chemical Diversity Library for Multistage-Active Starting Points for Next-Generation Antimalarials” (ACS Infect Dis, 2020).

Hit rate of the full screen: of about 68,000 compounds, about 2,700 (4%) showed an effect of 50% or more. The entries come from a sample that favours strong results as a whole.

The test system of the assay is Plasmodium berghei. Kind of assay: Screen against P. berghei liver stage (PbLuc), transformed with Luciferase, at 2uM. Type of assay: functional, HepG2. Conditions: tested at 2 uM.
With `CN(Cc1ccc(Cl)s1)C(=O)c1cccc(OCC(N)=O)c1`, the INHIBITION came out at 26.14%.
The same measure for `CN1CCCC(CCC(=O)N2CCc3c(nc(CC4CC4)[nH]c3=O)C2)C1` (configuration not stated): 10.1%; for `CCN(CC(=O)NCCc1nc(C)no1)Cc1ccc(Cl)cc1`: -45.29%; for `O=C(c1ccc(F)cc1)N1CCN2C[C@H](OCc3ccccn3)C[C@H]2C1`: 15.58%.
As to `COCC(=O)N1CCC(c2cc(-c3ccc(OC)cc3)n[nH]2)C1` (configuration not stated), the INHIBITION stood at -0.64%.
Then `Cc1nc(C2CCCN(C(=O)c3cc(Cl)c4c(c3)OCO4)C2)no1` (configuration not stated), with 50.05%; and `CCN1CCCC1CN(Cc1cc[nH]n1)CC1CCN(CCOC)CC1` (configuration not stated), with 18.63%.
`CC(NCc1nnc2n1CCCC2)c1nc(-c2cccs2)no1` (configuration not stated): the INHIBITION is listed as 26.14%.
Then `CC(C)N1CCC(C(=O)N2CCC(C(O)c3nccn3C)CC2)CC1` (configuration not stated), with 6.4%; and `COCc1csc(NC(=O)NCc2ccc(C)s2)n1`, with 50.93%.
The same measure for `c1cnc(N2C[C@H]3CCN(CC4CC4)C[C@H]3C2)cn1`: 11.56%.
As for `COCCO[C@H]1CCN(C(=O)c2cc(C)on2)[C@H]1Cc1ccccc1`, the INHIBITION is on record as 62.46%.
For the compound `CN(C)CC1CSCCCN1C(=O)c1ccc(-n2cccc2)cc1` (configuration not stated), the INHIBITION was 15.49%.
In the case of `CCC(CC)C(CNC(=O)Nc1cnn(CCOC)c1)N(C)C` (configuration not stated), the INHIBITION is 66.11%.
Take `Cn1nccc1CCNC(=O)[C@H]1CNC[C@H](C(=O)N2CCCC2)C1`: the INHIBITION is 27.73%.
The same measure for `Cc1cnn(CC2CCCN2Cc2nc3ccccc3n2C)c1` (configuration not stated): 9.9%.
The same measure for `Cc1ncccc1C(=O)Nc1cccc(C[S+](C)[O-])c1C` (configuration not stated): 31.58%.
Then `O=C1CCC2(CCN(Cc3cscn3)CC2)CN1CC1CCCO1` (configuration not stated), with 40.47%.
For `CC(C)c1n[nH]c(C2CN(C(=O)c3cc4c(s3)CCC4)CCO2)n1` (configuration not stated), the INHIBITION turned out to be 10.53%.
For `CC(C)c1nnc2n1CC(CNC/C=C/c1ccccc1)CC2` (configuration not stated), the INHIBITION was determined as 4.8%.
The same measure for `O=C(NCc1ccco1)C1CCCN1Cc1nc(-c2ccco2)no1` (configuration not stated): -43.47%; for `COc1ccc(C)cc1NC(=O)Cn1nc(C)c(C#N)c1N`: 5.32%.
On to `COc1cccc(S(=O)(=O)N2CCCCC2CCN2CCCC2=O)c1` (configuration not stated), for which the INHIBITION was found to be 25.51%.
The same measure for `Cn1cccc1CN(C(=O)CC(CC(=O)O)c1cccs1)C1CC1` (configuration not stated): 81.52%; for `COc1cc(N2CCOC(c3ccc(F)cc3)C2)ncn1` (configuration not stated): 19.27%.
The same measure for `Cc1cc(NCCC(=O)NC(C)C)nc(-c2ccncc2)n1`: -1.96%; for `CC(O)CN1CCC(CNCc2ccc(C(N)=O)cc2)CC1` (configuration not stated): -63.41%; for `Cc1occc1C(=O)N1CCCC2(CCN(CCN3CCCC3)C2=O)C1` (configuration not stated): -15.36%.
Then `COc1ccc(C2(C(=O)N3CC(c4cccnc4)C3)CC2(C)C)cc1` (configuration not stated), with 60.13%.
Consider `Cn1ncc2c1CN(C(=O)Cc1ccccn1)CC2COCC1CC1` (configuration not stated), for which the INHIBITION is -4.69%.
The same measure for `CCc1nnc(C2Cc3ccccc3CN2Cc2cc(C)no2)o1` (configuration not stated): 56.89%; for `Cc1ncc(-c2ccnc(NCCO)n2)c(C2CCCCC2)n1`: -38.58%.
The same measure for `Cc1nc(C)c(S(=O)(=O)NC(=O)c2sccc2C)s1`: 24.23%; for `CCCNC(=O)CNc1cc(C#N)ccc1OCC`: -19.76%; for `CN1CCN(C(=O)N2CCCC(c3nccn3CC3CCC3)C2)CC1` (configuration not stated): -18.71%.
In the case of `O=S(=O)(c1cccnc1)N1C[C@H]2CC[C@@H](C1)N(Cc1ccccn1)C2`, the INHIBITION was -3.6%.
Take `COc1ccc(CNC(=O)NC2CCN(CC3CCCC3)CC2)cn1`: the INHIBITION stood at -17.01%.
Then `Cc1nc(C)c(CNC(=O)N2CCc3ccccc3C2CO)s1` (configuration not stated), with 5.98%; and `O=C1NCCN1C1CCN(Cc2coc(-c3ccc(F)cc3)n2)CC1`, with 17.31%; and `Cc1ccc(N2C[C@H]3OCC[C@H]3[C@H](C(=O)NCc3ccco3)C2)nn1`, with 65.78%.
The same measure for `COc1ccccc1CN1C[C@@H](F)[C@@H](OCc2nc3cnccc3[nH]2)C1`: 14.89%; for `CSCC(C)NS(=O)(=O)c1ccc(C)c(N(C)C)c1` (configuration not stated): -1.57%.
Consider `CCc1nnc2n1CCN(C(=O)c1cc3c(F)cccc3[nH]1)C2`, for which the INHIBITION is given as 9.17%.
With `Fc1ccc(-c2cnc(C3CCNCC3)cn2)cc1`, the INHIBITION worked out at 14.8%.
The same measure for `CC(C)(C)c1nc(CN2CCc3onc(-c4cccc(F)c4)c3C2)no1`: -7.68%.
The same measure for `Cc1ccc(S(=O)(=O)NC(=O)CCc2ccccc2)cc1N(C)C`: 0.01%; for `C=C(C)COc1cccc(CN(CC)Cc2noc(C)n2)c1`: 36.28%; for `COc1cccc(-c2cccc(CN3C[C@H]4CC[C@@H](C3)N(C)C4=O)c2)c1`: 56.49%.
For `O=C(CC1CC1)N1CCC2(CC1)CN(c1ncccn1)CCO2`, the INHIBITION is recorded as -26.24%.
Turning to `CCCS(=O)(=O)N1CCC2(CCN(Cc3cccc(F)c3)C2=O)C1` (configuration not stated), the INHIBITION is -25.61%.
Turning to `CNC(=O)C1(N2CCC[C@H]2C(=O)NC2CCCCC2)CCOCC1`, the INHIBITION was 20.87%.
Then `O=C(O)c1nnn(Cc2cccc(C(F)(F)F)c2)c1-c1cccnc1`, with 39.9%; and `COCC1CCN(S(=O)(=O)c2ccc(C(=O)NCC(F)F)cc2)C1` (configuration not stated), with 15.44%.
`CCc1oc(C(=O)NC(C)c2ncn[nH]2)cc1CN1CCCC1` (configuration not stated): the INHIBITION came to 38.24%.
Then `CS(=O)(=O)NCCC(=O)N1Cc2cnc(-c3ccccc3)nc2C1`, with -49.29%.
Regarding `CC1CCCN(CCNC(=O)c2scnc2Cl)C1` (configuration not stated), the INHIBITION is 78.42%.
As to `CN1CC(=O)N(c2ccsc2)CC12CCN(C(=O)c1ccccc1)C2` (configuration not stated), the INHIBITION is recorded as 37.45%.
On to `NCC1[C@H]2CN(Cc3cccc(Cl)c3)C[C@@H]12` (some centres not stated), for which the INHIBITION came to 45.77%.
Then `O=C(c1ccc(F)c(Br)c1)N1CCCN2CCCC2C1` (configuration not stated), with -4.48%; and `COc1ccc(C(=O)N2CCOCC2c2[nH]ncc2C)cc1F` (configuration not stated), with -53.71%.
Regarding `N#Cc1ccc(SCCOCCO)c(Cl)c1`, the INHIBITION worked out at 53.63%.
The same measure for `O=c1cc(CN2CCCC(CCc3c(F)cccc3F)C2)[nH]c(=O)[nH]1` (configuration not stated): -21.63%.
Then `Cc1cccc(CN2CCO[C@H]3[C@@H](OCc4ccncc4)CC[C@@H]32)n1`, with 15.78%.
For `O=S(=O)(Cc1ccccc1F)NCCCN1CCCCC1`, the INHIBITION is given as 21.18%.
The same measure for `CC(=O)Nc1ccc(CN2CCCC(c3cc4ncccc4[nH]3)C2)cc1` (configuration not stated): 50.68%.
Then `O=C(Nc1ccccc1C(=O)NCCN1CCOCC1)c1ccco1`, with -4.93%.
The same measure for `O=C(c1cccc2cccnc12)N1CCCC(n2ccnc2)C1` (configuration not stated): 54.2%.
`CN(C)CCOCC1CN(Cc2cccc(F)c2)Cc2nccn2C1` (configuration not stated): the INHIBITION is -0.23%.
Then `O=C(O)c1nnn(Cc2cccc(C(F)(F)F)c2)c1-c1ccncc1`, with 43.75%; and `Cn1cc(CN2CCCC3(COCCN(c4cccnc4)C3)C2)cn1` (configuration not stated), with 18.15%.
With `O=C(O)c1cc(NS(=O)(=O)c2ccccc2F)ccc1N1CCSCC1`, the INHIBITION is -21.39%.
Take `O[C@@H]1C[C@@H](c2nc(-c3ccc(F)cc3)no2)N(C2CCOCC2)C1`: the INHIBITION was 51.2%.
Regarding `Cc1ccc(-c2nc(CN3CCN(S(=O)(=O)N(C)C)CC3)cs2)o1`, the INHIBITION came to 53.12%.
Then `CN(CCCc1ccccc1)C(=O)c1cn2c(n1)CNCC2`, with -12.28%; and `CC(C)c1cc(C(=O)NCC2CCCN(C(C)C)C2)n(C)n1` (configuration not stated), with 48.04%; and `Cc1noc(C(C)C)c1C(=O)NCCCN1CCCC1`, with -75.02%.
On to `O=C(NC1CCC1)[C@@H]1CCO[C@@H]2CCN(C3CCCC3)C[C@@H]21`, for which the INHIBITION is 23.93%.
`O=C(CCc1nc(Cl)n[nH]1)N1CCC2(CCCNC2=O)C1` (configuration not stated): the INHIBITION was -35.22%.
In the case of `CC(C)CN1CCC2(CC1)C(=O)Nc1ccc(C(=O)N(C)C)cc12`, the INHIBITION is given as 11.28%.
Then `Cc1ccc(CN2CCN(c3cncc(N(C)C)n3)CC2=O)cc1C`, with 27.72%; and `CN1C(=O)c2cccc(NC(=O)c3ccc4c(c3)OCCO4)c2C1=O`, with 27.8%.
As for `COc1ccc(C2CCCN2C(=O)NCCn2ccnc2)cc1` (configuration not stated), the INHIBITION was determined as 26.61%.
Then `O=C(NCCCc1nc(=O)[nH][nH]1)Nc1cccc(F)c1`, with 52.85%; and `N#CC1(C(=O)N2CCN(Cc3cscn3)CC2)CCCC1`, with 34.83%; and `CN1CCCC1CCn1ccnc1-c1ccc2ccccc2n1` (configuration not stated), with 5.55%.
With `Cc1nc(C2CCCN2C(=O)Cc2ccc3c(c2)OCO3)nc(O)c1C` (configuration not stated), the INHIBITION amounted to 22.39%.
The same measure for `CC(SCCC(=O)NC(N)=O)c1cccc(F)c1` (configuration not stated): 4.07%; for `Cc1ncsc1C(=O)NC1CCN(Cc2cccc3c2OCCO3)CC1`: 21.83%.
As for `CSc1ccccc1C(=O)N(C)C1CCCN(CCc2ccccc2)C1` (configuration not stated), the INHIBITION worked out at -1.89%.
For the compound `CC(C)(C)OC(=O)NCC1CCCCN1Cc1ccccn1` (configuration not stated), the INHIBITION is recorded as -43.28%.
In the case of `Fc1cnc(N2C[C@H]3CCC[C@@]3(COc3ccccn3)C2)nc1`, the INHIBITION was -27.16%.
Regarding `CCc1nn(C)c2[nH]nc(NC(=O)c3cccnc3OC)c12`, the INHIBITION was -3.4%.
Then `COc1ccccc1CC(C)(C)C(=O)NCC(=O)Nc1cccnc1`, with -16.15%; and `COCCNC1(c2ccc(Cl)cc2)CCOCC1`, with 60.9%.
Then `Cc1noc(C)c1CN1CC2(CCN(C(=O)c3c[nH]cn3)C2)CC1=O` (configuration not stated), with 47.35%; and `CS(=O)(=O)CCN(CCCO)C1CCc2ccccc21` (configuration not stated), with 14.3%.
In the case of `CCC(C)CNCC1(S(C)(=O)=O)CCOCC1` (configuration not stated), the INHIBITION was found to be 10.03%.
Then `O=C(CC1CC1)N(Cc1cccnc1)CC1CCN(C2CCCC2)CC1`, with -53.72%; and `Cc1ccc(-c2nnc(CN3CCOC(Cn4cccn4)C3)o2)cc1` (configuration not stated), with -47.05%.
The same measure for `Cc1ccc(C(=O)NCCN2CCOCC2)c(=O)[nH]1`: -84.65%; for `Cn1cc(C(=O)NCc2cn3c(n2)CN(Cc2ccccn2)CC3)cn1`: 53.98%; for `COC(=O)c1sc2cccc(F)c2c1CNC(=O)C1CCOC1` (configuration not stated): 33.02%.
The same measure for `Cc1ccc(C(CNCc2cccc3c2OCO3)N2CCOCC2)o1` (configuration not stated): 71.53%; for `O=C(CCCN1CCCCC1)N1CCN(C(=O)c2ccc[nH]2)CC1`: 2.7%.
Take `O=C(CC1CC1)N[C@@H]1CN(Cc2ccncc2)C[C@@H]2CCCO[C@@H]21`: the INHIBITION is given as 29.01%.
For the compound `CC(C)C(C)(C#N)NC(=O)Cn1cc(Cl)cn1` (configuration not stated), the INHIBITION is 26.74%.
With `Cn1cccc1C(=O)N1CC[C@H]2[C@H]1CCN2CC1CC1`, the INHIBITION was -0.23%.
